Pf growth 48h: Primary qHTS for delayed death inhibitors of the malarial parasite plastid, 48 hour incubation | P. falciparum luciferase growth in erythrocytes, 48 h | hit rate 5.9% among 310,000 | Potency, µM (highest dose often 28.7 µM), without a hit: at the top dose activity change, negative = inhibition, usual class: inhibitors; also: potency is read from the fitted curve at half-maximal effect; % is scaled to controls: 0 for no effect and ±100 for the full control effect
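Read-out is firefly luciferase luminescence from an integrated reporter in P. falciparum, so falling signal marks reduced parasite growth. Infected erythrocytes were at 2% hematocrit and 0.1% parasitemia (final) in Albumax-supplemented RPMI 1640.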
Pf growth 96h: Primary qHTS for delayed death inhibitors of the malarial parasite plastid, 96 hour incubation; P. falciparum luciferase reporter growth, 96 h; Potency, µM (top dose mostly 28.7 µM), for the others: at the top dose activity change, negative = inhibition, most hits filed as inhibitors; hit rate 6.9% among 320,000; also: potency is read from the fitted curve at half-maximal effect; % is scaled to controls: 0 for no effect and ±100 for the full control effect
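Compounds incubated with erythrocytes infected by luciferase-expressing P. falciparum (2% hematocrit, 0.05% parasitemia final) for 96 hours, 37 C in 5% CO2. Growth inhibition scored as decreased luciferase luminescence.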
Shiga toxin inh: A qHTS for Small Molecule Inhibitors of Shiga Toxin; inhibition, % at 38.7 µM; hit rate 9.2% among 290,000; Vero cells, Shiga toxin protein synthesis inhibition reporter; in the data active = inhibition mostly above about 28%, no sharp cut-off; inactive = mostly below about 43%; also: 0% is about no effect
CHX counter: Cycloheximide Counterscreen for Small Molecule Inhibitors of Shiga Toxin; max response, %; hit rate 12% among 300,000; AID 2314, 2010; cell reporter, cycloheximide protein synthesis inhibition counterscreen; in the data active = max response mostly above about 13%, no sharp cut-off; inactive = mostly below about 14%; also: read at 38.3 µM for the half of the compounds with a filed dose; 0% is about no effect
HCV inhibitor: qHTS Assay for Inhibitors of Hepatitis C Virus (HCV). AID 651820, 2012. Potency, µM (series often up to 41.8 µM), for inactives: at the top dose activity change, negative = inhibition, hits mostly inhibitors. Huh7.5.1 HCVcc-Cre infection, luciferase reporter, 44 h. hit rate 3.4% among 340,000; also: potency is read from the fitted curve at half-maximal effect; % is scaled to controls: 0 for no effect and ±100 for the full control effect
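Reporter virus HCVcc-Cre (~0.5 moi) infects cells exposed to compound; seeding density 1,000 cells/well with 4 h settling beforehand. Luminescence, 15 sec read, taken 44 h post-infection following a 15 min RT substrate incubation.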
HCMV antiviral: qHTS Assay for inhibitors of the human cytomegalovirus (HCMV); HFF cells, HCMV-luciferase reporter, 72 h; hits give low values; activity change, negative = inhibition, % at 57.5 µM; hit rate 4.5% among 410,000; AID 1259415, 2018; in the data active = activity change below about -60%; inconclusive = no clear call, values can overlap the other calls; inactive = above about -39%; also: % is scaled to controls: 0 for no effect and ±100 for the full control effect
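After 16 h attachment at 37C, HFF cells received test compound and HCMV-luciferase (1 PFU/cell); reporter luminescence read 72 h later, data normalized against buffer-only and known inhibitor Salinomycin.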
* = called active by the depositor. Compounds with a hit are over-represented: about 21% of the library has one in this group of screens. Unless noted, calls follow the shape of the dose curve; as a rule, active = well fitted inhibition curve with a large enough effect; inconclusive = small, poorly fitted or top-dose-only effect, or another doubt; inactive = no such curve, though single readings can be large or run the other way.

What do the screens show for `CCCN(Cc1nnc(-c2ccccc2Cl)o1)C(=O)c1cc(S(=O)(=O)N2CCOCC2)ccc1F`?
Pf growth 48h: inconclusive; Pf growth 96h: inconclusive; HCV inhibitor: inconclusive; HCMV antiviral: -22.9

What do the screens show for `COc1ccc(C(=O)NNC(=O)C(=O)Nc2ccc(C)cc2)cc1`?
Pf growth 48h: 18.9%; Pf growth 96h: 1.7%; Shiga toxin inh: 7.4; CHX counter: 4.2; HCV inhibitor: 1.5%; HCMV antiviral: 16.3

How did COc1ccc(NC(=O)CSc2nnc(Cc3ccccc3)c(=O)n2N)cc1OC do in these assays?
Pf growth 48h: 6.1%; Pf growth 96h: 9.7%; HCV inhibitor: inconclusive; HCMV antiviral: -34.0

How did COC(=O)c1ccccc1NS(=O)(=O)c1cc2c3c(c1)CC(=O)N3CCC2 do in these assays?
HCMV antiviral: 27.1

What do the screens show for `O=C(Nc1ccc(S(=O)(=O)N2CCCCC2)cc1)c1ccccc1F`?
Pf growth 48h: -15.7%; Pf growth 96h: inconclusive; Shiga toxin inh: -4.9; CHX counter: -0.8; HCV inhibitor: inconclusive; HCMV antiviral: 2.7

Results for CCN1CCN(c2ccc(NC(=O)c3ccc(C#N)cc3F)cc2Cl)CC1 ?
Pf growth 48h: inconclusive; Pf growth 96h: -49.9%; Shiga toxin inh: 28.9; CHX counter: 19.9; HCV inhibitor: -16.8%; HCMV antiviral: -14.8

How did COc1ccc(/C=C\c2onc(C)c2S(=O)(=O)N2CCC(C(=O)Nc3cccc(OC)c3)CC2)cc1 do in these assays?
HCMV antiviral: -26.6

How did O=C(c1ccc2c(c1)OCO2)N1C[C@@H]2[C@H](c3ccccc31)[C@H](CO)N2CC1CCCC1 do in these assays?
HCMV antiviral: -26.5

How did COc1ccccc1C(=O)COC(=O)c1c(-c2ccccc2)noc1C do in these assays?
Pf growth 48h: inconclusive; Pf growth 96h: inconclusive; HCV inhibitor: inconclusive; HCMV antiviral: -19.3

Results for COc1ccc(-c2cc(C(=O)N/N=C/c3ccc4c(c3)OCO4)c3ccccc3n2)c(OC)c1 ?
Pf growth 48h: inconclusive; Pf growth 96h: inconclusive; Shiga toxin inh: -11.5; CHX counter: 1.4; HCV inhibitor: inconclusive; HCMV antiviral: -6.9

Results for O=C(C1CCCN(S(=O)(=O)c2cccc3nsnc23)C1)N1CCN(c2ccccc2)CC1 (configuration not stated) ?
HCMV antiviral: -39.8

Results for CCN(C)C(=O)c1coc(N2CCN(Cc3cccc(F)c3)C2=O)n1 ?
HCMV antiviral: -10.8

What do the screens show for `COC(=O)CSc1nc2cc(C)ccc2cc1C#N`?
Pf growth 48h: 119.7%; Pf growth 96h: 11.5%; Shiga toxin inh: 108.2*; CHX counter: 46.4*; HCV inhibitor: -16.8%; HCMV antiviral: 48.0

How did CC(C)C[C@H]1CN([C@@H](CC(C)C)CN2CCC[C@@H]2CN2C(=O)C(=O)NC[C@@H]2Cc2ccccc2)C(=O)C(=O)N1CC1CCCCC1 do in these assays?
HCV inhibitor: 4.8%; HCMV antiviral: -65.9*

What do the screens show for `O=C(NCc1ccc2c(c1)OCO2)c1ccc(-n2cnnn2)cc1`?
Pf growth 48h: 13.4%; Pf growth 96h: 1.65µM*; Shiga toxin inh: -8.9; CHX counter: -0.5; HCV inhibitor: -23.8%; HCMV antiviral: 12.2

Results for Cc1cccc(NC(=O)C2CCCN(S(=O)(=O)c3cccc4nsnc34)C2)c1 (configuration not stated) ?
Pf growth 96h: 8.28µM*; Shiga toxin inh: 21.8; CHX counter: 1.0; HCV inhibitor: inconclusive; HCMV antiviral: -29.7

How did Cc1ccc(C(=O)Nc2ccc(Cl)cc2C(=O)c2ccccc2)cc1 do in these assays?
HCV inhibitor: -3.8%; HCMV antiviral: inconclusive

What do the screens show for `CCOc1ccccc1N1CC(C(=O)Nc2cccc(S(=O)(=O)N3CCCCC3)c2)CC1=O` (configuration not stated)?
Pf growth 48h: inconclusive; Pf growth 96h: inconclusive; Shiga toxin inh: -11.4; CHX counter: 1.8; HCV inhibitor: inconclusive; HCMV antiviral: -9.2

How did COc1ccccc1C(=O)OCC(=O)Nc1ccc(OC(F)F)cc1 do in these assays?
Pf growth 48h: 21.2%; Shiga toxin inh: 92.5*; CHX counter: 21.3*; HCV inhibitor: inconclusive; HCMV antiviral: 21.1

How did CCOc1ccc(N(C)C(=O)CCc2nnc3ccc(N4CCC5(CC4)OCCO5)nn23)cc1 do in these assays?
Pf growth 48h: -10.1%; Pf growth 96h: 2.2%; Shiga toxin inh: -5.6; CHX counter: 7.5; HCV inhibitor: 19.3%; HCMV antiviral: inconclusive

Results for O=C(COC(=O)C1=COCCO1)NC1CCCCCCC1 ?
Pf growth 48h: 107.9%; Pf growth 96h: 15.4%; Shiga toxin inh: 45.7*; CHX counter: 28.7*; HCV inhibitor: 17.2%; HCMV antiviral: 7.9

Results for CC(C)CN1CCC(=O)N(CCSc2ccccc2)CC1 ?
Pf growth 48h: 231.3%; Pf growth 96h: 324.7%; Shiga toxin inh: 37.1*; CHX counter: 39.2*; HCV inhibitor: -1.6%; HCMV antiviral: 23.2

What do the screens show for `COC(=O)[C@]1(CC(C)C)N[C@H](c2ccc(-c3ccc(F)cc3)cc2)[C@@H]2C(=O)N(C)C(=O)[C@@H]21`?
Pf growth 48h: 3.29µM*; Pf growth 96h: 6.57µM*; HCV inhibitor: 14.5%; HCMV antiviral: 31.6

How did O=C(Nc1ccc2oc(=O)ccc2c1)c1ccc(-c2ccc(Cl)cc2)o1 do in these assays?
Pf growth 48h: -17.0%; Pf growth 96h: inconclusive; Shiga toxin inh: 4.3; CHX counter: -2.0; HCV inhibitor: 11.9%; HCMV antiviral: -8.2

Results for CCOC(=O)c1c(C)c(C)n2c1NC(=O)C2 ?
HCMV antiviral: -7.3

How did Cc1ccc(-n2cc(CCCCCCCCC(=O)O)nn2)cc1 do in these assays?
Pf growth 48h: 0.7%; Pf growth 96h: 5.86µM*; Shiga toxin inh: -1.0; CHX counter: 1.4; HCV inhibitor: 16.4%; HCMV antiviral: -27.0

How did COC(=O)c1ccc(COc2cccnc2[N+](=O)[O-])cc1 do in these assays?
Pf growth 48h: 17.2%; Pf growth 96h: 33.8%; Shiga toxin inh: 35.2*; CHX counter: 24.2*; HCV inhibitor: -5.9%; HCMV antiviral: -3.0

Results for Cc1ccc(SCCN2CCN(CCc3ccccc3)CCC2=O)cc1 ?
Pf growth 48h: 41.9%; Pf growth 96h: 40.4%; Shiga toxin inh: 7.1; CHX counter: 13.2; HCV inhibitor: 2.24µM*; HCMV antiviral: 17.0

How did CCCOc1c(Br)cc(C2C3=C(CCCC3=O)N(C)C3=C2C(=O)CCC3)cc1OC do in these assays?
Pf growth 48h: 9.28µM*; Pf growth 96h: -17.7%; Shiga toxin inh: -4.9; CHX counter: -4.6; HCV inhibitor: 7.0%; HCMV antiviral: -8.8

Screens from PubChem BioAssay.
